Our source for the outcome and AC50 values is PubChem BioAssay (EPA / NIEHS).

Several values for one entry are separate records, joined by “and”; a condition that tells them apart may be missing. Equal values may be shown once. Some structures have more than one record in an assay (separate samples or runs), and their calls can disagree. Activity calls are given as the source filed them. How the source made its calls: active means hit-call score of the fitted dose curve at least 0.9, where 1 is the maximum; inactive means score below 0.9.

By AC50 is commonly meant the midpoint of the concentration-response curve, whichever way the signal moves.

Read-out in this experiment: Macrophage Inflammatory Protein-1 Alpha (MIP1a), CCL3 (gene 6348)
In words: BSK_IMphg_MIP1a: BioMAP Diversity Plus: IMphg Assay for Macrophage Inflammatory Protein-1 Alpha (MIP1a) Biomarker Activity (AID 2284255). Particulars: primary human endothelial cells with macrophages. The procedure:
BSK_IMphg is a cell-based, multiplexed-readout assay that uses venular endothelial cells and macrophages, a human vascular primary cell, with measurements taken at 24 hours after chemical dosing in a microplate: 96-well plate.BSK_IMphg_MIP1a is an assay component measured in the BSK_IMphg assay. It measures MIP-1a antibody related to regulation of gene expression using ELISA technology.Data from the assay component BSK_IMphg_MIP1a was analyzed at the endpoint, BSK_IMphg_MIP1a, in the positive analysis fitting direction relative to DMSO as the negative control and baseline of activity. Using a type of binding reporter, gain or loss-of-signal activity can be used to understand protein changes. To generalize the intended target to other relatable targets, this assay endpoint is annotated to the 'cytokine' intended target family, where the subfamily is 'inflammatory factor'.
The levels of cell surface (or secreted, indicated by the prefix "s") biomarker endpoints were measured by ELISA. Overt cytotoxicity to cells in confluent adherent cultures (all systems other than the BT system) was assessed by measuring total protein levels using sulforhodamine B (SRB) staining in parallel cultures at the time of biomarker measurements, indicated as SRB endpoints. For proliferation assays for adherent cell types, individual cell types are cultured at sub-confluence and relative cell numbers quantified by SRB staining at time points optimized for each system (48 h: 3C and CASM3C systems; 72 h: BT and HDF3CGF systems; 96 h: SAg system). SRB was performed by staining cells with 0.1% SRB after fixation with 10% TCA and reading wells at 560 nm.Viability and proliferation of PBMC (T cells) was quantified by Alamar Blue reduction for the SAg and BT systems. For PBMC viability (referred to as PBMC Cytotoxicity within the assay endpoint names), cells were plated (75,000/well in a 96-well plate) and then chemical samples added for 1 h before addition of activators, SEB and TSST-1 (20 ng/mL final concentration each). Cells were incubated for 90 h. Then, Alamar Blue (20 uL/well) (Invitrogen, Cat DAL1100) was added for 6 h, and the plates were read with a fluorescence microplate reader at 546/580 nm (excitation/emission). For PBMC proliferation, cells were plated and activated as above but incubated for only 16 h prior to addition of Alamar Blue. Plates were read after 6 h.
For the compound `O=S(=O)(Cl)C(F)(F)C(F)(F)C(F)(F)C(F)(F)C(F)(F)C(F)(F)C(F)(F)C(F)(F)F`, the result was inactive. With `O=C(O)CCC(F)(F)C(F)(F)C(F)(F)C(F)(F)C(F)(F)C(F)(F)C(F)(F)F`, the AC50 is 1.39 µM (active) and 1.57 µM (active). `OCCCCC(F)(F)C(F)(F)C(F)(F)C(F)(F)F`: the result was inactive.

In the case of `O=C(Cl)C(F)(F)C(F)(F)C(F)(F)C(F)(F)C(F)(F)C(F)(F)C(F)(F)F`, the AC50 was 237 nM (active) and the outcome was inactive. For the compound `COC(F)(C(F)F)C(F)(F)F` (stereo not given), the outcome was inactive. Take `C=C(C)C(=O)OCC(F)(F)C(F)(F)C(F)(F)C(F)F`: the outcome was inactive. Same read-out and setting: as for `O=S(=O)(O)CCC(F)(F)C(F)(F)C(F)(F)C(F)(F)C(F)(F)C(F)(F)C(F)(F)C(F)(F)F`, the entry is “inactive”. Take `CCN(CCO)S(=O)(=O)C(F)(F)C(F)(F)C(F)(F)C(F)(F)C(F)(F)C(F)(F)C(F)(F)C(F)(F)F`: the AC50 is 1.54 µM (active) and 12.7 µM (active).

For `OCC(O)CC(F)(F)C(F)(F)C(F)(F)C(F)(F)F` (stereo not given), the outcome was inactive. Take `O=C(O)CCC(F)(F)C(F)(F)C(F)(F)F`: the result was inactive. On the same count and under the same terms, as for `OCC(F)(F)C(F)(F)C(F)(F)CO`, the entry is “inactive”; as for `O=C(O)C(F)(F)C(F)(F)C(F)(F)OC(F)(C(F)(F)F)C(F)(F)F`, “inactive”; as for `NCC(F)(F)C(F)(F)C(F)(F)C(F)(F)C(F)(F)C(F)(F)C(F)(F)C(F)(F)F`, “inactive”. Regarding `C=CC(=O)OCC(F)(F)C(F)(F)C(F)(F)C(F)(F)C(F)(F)C(F)(F)C(F)(F)C(F)F`, the result was inactive.

As to `OCC(O)CC(F)(F)C(F)(F)C(F)(F)C(F)(F)C(F)(F)C(F)(F)C(F)(F)C(F)(F)F` (stereo not given), the result was inactive. As to `OCCCC(F)(F)C(F)(F)C(F)(F)C(F)(F)C(F)(F)C(F)(F)C(F)(F)C(F)(F)F`, the AC50 is 41 µM (active) and 56.7 µM (active). Consider `OCC(F)(F)C(F)(F)C(F)(F)C(F)(F)C(F)(F)C(F)(F)CO`, for which the result was inactive. On the same count and under the same terms, as for `OC(O)C(F)(F)C(F)(F)F`, the entry is “inactive”. In the case of `NC(O)(C(F)(F)F)C(F)(F)F`, the result was inactive. On to `C=CC(=O)OCC(F)(F)C(F)(F)C(F)(F)COC(=O)C=C`, for which the AC50 is 47.1 µM (active) and 48 µM (active). In the case of `NC(=O)C(F)(F)C(F)(F)C(F)(F)C(F)(F)C(F)(F)C(F)(F)C(F)(F)F`, the result was inactive. In the case of `OCC(F)(F)C(F)(F)C(F)(F)C(F)(F)C(F)(F)C(F)(F)C(F)(F)C(F)(F)CO`, the AC50 is 50 µM (active) and 51.6 µM (active). On to `NS(=O)(=O)C(F)(F)C(F)(F)C(F)(F)C(F)(F)C(F)(F)C(F)(F)F`, for which the outcome was inactive. The same measure, in the same setting: as for `FC(F)(F)C(F)(F)C(F)(F)C(F)(F)C(F)(F)C(F)(F)CC[Si](Cl)(Cl)Cl`, the entry is “inactive”; as for `CNS(=O)(=O)C(F)(F)C(F)(F)C(F)(F)C(F)(F)C(F)(F)C(F)(F)C(F)(F)C(F)(F)F`, “inactive”. For the compound `NC(=O)C(F)(F)C(F)(F)C(F)(F)C(F)(F)C(N)=O`, the result was inactive. On the same count and under the same terms, as for `O=C(Cl)C(F)(F)C(F)(F)C(F)(F)C(F)(F)C(F)(F)C(F)(F)F`, the entry is “inactive”; as for `O=C(O)C(F)(F)C(F)(F)C(F)(F)OC(F)(F)F`, “inactive”; as for `C=CC(=O)OCCC(F)(F)C(F)(F)C(F)(F)C(F)(F)F`, “inactive”.

For the compound `C[Si](Cl)(Cl)CCC(F)(F)C(F)(F)C(F)(F)C(F)(F)C(F)(F)C(F)(F)F`, the result was inactive. Turning to `O=C(O)C(F)(F)OC(F)(F)C(F)(F)OC(F)(F)C(F)(F)OC(F)(F)F`, the result was inactive. Same read-out and setting: as for `FC(F)(F)C(F)(F)C(F)(F)C(F)(F)C(F)(F)C(F)(F)C(F)(F)CCI`, the entry is “inactive”; as for `CN(C(=O)C(F)(F)C(F)(F)C(F)(F)F)[Si](C)(C)C`, “inactive”; as for `FC(F)(F)C(F)(F)C(F)(F)CC1CO1` (stereo not given), “inactive”. With `O=C(O)C(F)(F)C(F)(F)C(F)(F)C(=O)O`, the result was inactive. The same measure, in the same setting: as for `NCC(F)(F)C(F)(F)C(F)(F)C(F)(F)C(F)(F)C(F)(F)F`, the entry is “inactive”; as for `O=S(=O)(O)CCC(F)(F)C(F)(F)C(F)(F)C(F)(F)F`, “inactive”; as for `CCOC(=O)CC(=O)C(F)(F)C(F)(F)F`, “inactive”. Consider `CO[Si](C)(CCC(F)(F)C(F)(F)C(F)(F)C(F)(F)C(F)(F)C(F)(F)F)OC`, for which the outcome was inactive.
